Several values for one entry are separate records, joined by “and”; a condition that tells them apart may be missing. Identical values can stand only once. Among all 5,500 compounds or so, about 2,000 (36%) were called active. About 18% were inconclusive and are not listed. Rule as the data show it: active = normalized growth mostly below about 0.91 (no sharp cut-off); inconclusive = no clear call, values can overlap the other calls; inactive = mostly above about 0.92. The list shows a part of the results.
Test: chemical genetic growth profiling, strain panel (AID 1159580);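 also: tested at 20 µM; growth read once vehicle control cultures reached saturation at 30 °C; 1 = growth at the plate median or of vehicle wells; lower values mean less growth of the strain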
Conditions: S. cerevisiae deletion strains, growth OD

Measured: normalized growth

C[CH2][Hg][S]c1ccccc1C(=O)O
active: locus YAL013W, strain DEP1, hits give low values 0.0571 | locus YAL021C, strain ccr4, hits give low values 0.0644 | locus YAL026C, strain drs2, hits give low values 0.0601 | locus YAL030W, strain snc1, hits give low values 0.0549 | locus YBL061C, strain skt5, hits give low values 0.0584 | locus YBR009C, strain hhf1, hits give low values 0.0625 | locus YBR021W, strain FUR4, hits give low values 0.0826 | locus YBR023C, strain chs3, hits give low values 0.0607 | locus YBR171W, strain sec66, hits give low values 0.0719 | locus YBR229C, strain ROT2, hits give low values 0.0466 | locus YBR231C, strain swc5, hits give low values 0.0602 | locus YBR279W, strain paf1, hits give low values 0.0565 | locus YCL011C, strain gbp2, hits give low values 0.0545 | locus YCL016C, strain dcc1, hits give low values 0.0628 | locus YCL029C, strain bik1, hits give low values 0.0644 | locus YCL061C, strain MRC1, hits give low values 0.0624 | locus YCL069W, strain vba3, hits give low values 0.0582 | locus YCR088W, strain abp1, hits give low values 0.0571 | locus YDL005C, strain med2, hits give low values 0.0718 | locus YDL035C, strain GPR1, hits give low values 0.0506 | locus YDL040C, strain nat1, hits give low values 0.0559 | locus YDL074C, strain BRE1, hits give low values 0.0797 | locus YDL101C, strain DUN1, hits give low values 0.0547 | locus YDL134C, strain PPH21, hits give low values 0.0487 | locus YDL185W, strain tfp1, hits give low values 0.056 | locus YDL192W, strain arf1, hits give low values 0.0586 | locus YDR001C, strain nth1, hits give low values 0.0548 | locus YDR069C, strain doa4, hits give low values 0.0614 | locus YDR101C, strain arx1, hits give low values 0.0572 | locus YDR137W, strain rgp1, hits give low values 0.0826 | locus YDR150W, strain NUM1, hits give low values 0.058 | locus YDR159W, strain sac3, hits give low values 0.0891 | locus YDR162C, strain NBP2, hits give low values 0.0541 | locus YDR195W, strain ref2 0.117 | locus YDR297W, strain sur2, hits give low values 0.0559 | locus YDR318W, strain mcm21, hits give low values 0.0596 | locus YDR334W, strain swr1, hits give low values 0.06 | locus YDR335W, strain msn5, hits give low values 0.0577 | locus YDR388W, hits give low values 0.0549 | locus YDR392W, strain spt3, hits give low values 0.0928 | locus YDR502C, strain sam2, hits give low values 0.0576 | locus YEL003W, strain gim4, hits give low values 0.0526 | locus YEL037C, strain rad23, hits give low values 0.0545 | locus YEL061C, strain CIN8 (second series), hits give low values 0.058 | locus YEL061C, strain CIN8, hits give low values 0.0473 | locus YER015W, strain faa2, hits give low values 0.0585 | locus YER016W, strain bim1, hits give low values 0.059 | locus YER110C, hits give low values 0.0716 | locus YER111C, strain swi4, hits give low values 0.0734 | locus YER155C, strain BEM2 (second series), hits give low values 0.0849 | locus YER155C, strain BEM2, hits give low values 0.0624 | locus YER167W, strain BCK2, hits give low values 0.0502 | locus YFR010W, strain ubp6, hits give low values 0.0647 | locus YGL078C, strain dbp3, hits give low values 0.0538 | locus YGL086W, strain mad1, hits give low values 0.0535 | locus YGL167C, strain pmr1, hits give low values 0.0714 | locus YGL173C, strain kem1, hits give low values 0.0663 | locus YGL227W, strain vid30, hits give low values 0.059 | locus YGL240W, strain doc1, hits give low values 0.0734 | locus YGL248W, strain PDE1, hits give low values 0.0448 | locus YGL253W, strain hxk2, hits give low values 0.0514 | locus YGR078C, strain PAC10, hits give low values 0.0492 | locus YGR135W, strain pre9, hits give low values 0.0647 | locus YGR229C, strain SMI1, hits give low values 0.0574 | locus YGR252W, strain gcn5, hits give low values 0.152 | locus YHR013C, strain ard1, hits give low values 0.106 | locus YHR027C, strain rpn1, hits give low values 0.0612 | locus YHR030C, strain SLT2, hits give low values 0.0498 and 0.113 | locus YHR079C, strain IRE1 (second series), hits give low values 0.0541 | locus YHR079C, strain IRE1, hits give low values 0.123 | locus YHR094C, strain hxt1, hits give low values 0.0545 | locus YHR129C, strain ARP1, hits give low values 0.0546 | locus YHR142W, strain chs7, hits give low values 0.0696 | locus YHR200W, strain rpn10, hits give low values 0.057 | locus YIL066C, strain RNR3, hits give low values 0.0505 | locus YIL073C, strain SPO22, hits give low values 0.103 | locus YIL125W, strain kgd1, hits give low values 0.0543 | locus YIR030C, strain dcg1, hits give low values 0.0568 | locus YJL092W, strain hpr5, hits give low values 0.0555 | locus YJL095W, strain BCK1 (second series), hits give low values 0.0563 | locus YJL095W, strain BCK1, hits give low values 0.0505 and 0.109 | locus YJL115W, strain asf1, hits give low values 0.0695 | locus YJL129C, strain trk1, hits give low values 0.0829 | locus YJL134W, strain LCB3, hits give low values 0.0483 | locus YJL154C, strain vps35, hits give low values 0.0588 | locus YJL164C, strain tpk1, hits give low values 0.0629 | locus YJL166W, strain qcr8, hits give low values 0.0596 | locus YJL168C, strain set2, hits give low values 0.0562 | locus YJL187C, strain SWE1 (second series), hits give low values 0.0465 | locus YJL187C, strain SWE1, hits give low values 0.0547 | locus YJR043C, strain POL32, hits give low values 0.0607 | locus YJR066W, strain TOR1, hits give low values -0.000335
